Assay results as given in PubChem BioAssay AID435030 (The Scripps Research Institute Molecular Screening Center, 2010).
Values joined by “and” are separate entries in the source; they are usually repeats but may differ in a detail not shown here. Equal entries are not always repeated. Out of some 330,000 compounds screened, about 940 (0.28%) were called active. Rule as the data show it: active = inhibition above about 12%; inactive = the rest. The entries come from a sample that favours actives as a whole. Some compounds were tested as several samples or in several runs, with calls that do not always agree.

assay: growth inhibition of E. coli expressing H. pylori AddAB, primary screen, AddAB inhibitor project, absorbance (AID 435030); settings: at 11.9 µM, stronger effect = higher value;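 also: 0% = vehicle wells of infected cells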

**Q.** Which inhibition does the source give for `C=CCOc1cccc(CNCc2cccnc2)c1` here?
**A.** 4.34% (inactive)

**Q.** For `C=C1CCN([C@H](C(=O)NCc2cc(OC)c(OC)c(OC)c2)C(C)C)S(=O)(=O)c2ccccc21`, which inhibition is on record?
**A.** 0.6% (inactive)

**Q.** For `CSC(=S)N/N=C/c1c[nH]c2ccccc12`, which inhibition is on record?
**A.** 14.4% (active)

**Q.** Which inhibition does the source give for `Cc1cc(C)c(S(=O)(=O)N2CCCC2CNC(=O)c2ccc3c(c2)OCO3)c(C)c1` (configuration not stated) here?
**A.** 2.32% (inactive)

**Q.** Which inhibition does the source give for `CO/N=C(\C(=O)N[C@@H]1C(=O)N2C(C(=O)O)=C(COC(C)=O)CS[C@H]12)c1csc(N)n1` (stereo in doubt) here?
**A.** 98.8% (active) and 99.7% (active) and -0.42% (inactive)

**Q.** Which inhibition does the source give for `CCOC(=O)c1ccc(NC(=O)Cn2cnc3cc(C)c(C)cc32)cc1` here?
**A.** 21% (active)

**Q.** Which inhibition does the source give for `O=C(NC(Cc1ccccc1)C(=O)O)/C(=C\c1ccccc1)NC(=O)c1ccco1` (configuration not stated) here?
**A.** 0.08% (inactive)

**Q.** With `O=c1oc2c(Cl)cc(Cl)cc2cc1-c1nnc(Nc2ccccc2F)s1` as the compound, how does the inhibition read?
**A.** -1.06% (inactive)

**Q.** For `CSCc1ccc(C(=O)Nc2cc(C)cc(C)c2)cc1`, which inhibition is on record?
**A.** 0.9% (inactive)

**Q.** Which inhibition does the source give for `COc1ccccc1NC(=S)N1CCC(NC(=O)C23CC4CC(CC(C4)C2)C3)CC1` here?
**A.** 4.75% (inactive)

**Q.** With `COc1ccc(N2CCN(S(=O)(=O)CCNC(=O)C34CC5CC(CC(C5)C3)C4)CC2)cc1` as the compound, how does the inhibition read?
**A.** 3.21% (inactive)

**Q.** Which inhibition does the source give for `CCOC(=O)c1sc(/N=C/C2=C(O)CC(C)(C)CC2=O)c(C(=O)OCC)c1C` here?
**A.** -0.77% (inactive)

**Q.** With `Cc1cc(OC(C)C(=O)Nc2ccc(S(=O)(=O)Nc3onc(C)c3C)cc2)cc(C)c1Cl` (configuration not stated) as the compound, how does the inhibition read?
**A.** -1.11% (inactive)

**Q.** With `CCCc1nnc(SCC(=O)Nc2ccc(C(=O)OCC)cc2)o1` as the compound, how does the inhibition read?
**A.** 2.66% (inactive)

**Q.** With `O=C(c1[nH]ncc1-c1ccc(Cl)cc1)C1CO1` (configuration not stated) as the compound, how does the inhibition read?
**A.** 12.5% (active)

**Q.** With `CS(=O)(=O)c1ccc(Cl)c(NC(=O)COC(=O)c2ncc(Cl)c(Cl)c2Cl)c1` as the compound, how does the inhibition read?
**A.** 1.36% (inactive)

**Q.** Which inhibition does the source give for `O=C(Cn1cc(C(=O)c2cccs2)c2ccccc21)NCc1cccs1` here?
**A.** -0.41% (inactive)

**Q.** Which inhibition does the source give for `O=C(CC(O)(C(F)(F)F)C(F)(F)F)Nc1ccc(Cl)c(Cl)c1` here?
**A.** 18.6% (active)

**Q.** Which inhibition does the source give for `O=C(CCCN1C(=O)CCC1=O)Nc1ccc(Cl)c(C(F)(F)F)c1` here?
**A.** 2.75% (inactive)

**Q.** Which inhibition does the source give for `Cc1cc(C)cc(C(=O)NC2C(=O)N3C(C(=O)O)=C(CSc4nnc(C)s4)CSC23)c1` (configuration not stated) here?
**A.** -1.61% (inactive)

**Q.** Which inhibition does the source give for `COC(=O)c1cc(S(=O)(=O)N2CCC(C(N)=O)CC2)oc1C` here?
**A.** -2.11% (inactive)

**Q.** With `S=c1[nH]nc(-c2ccc(Cl)cc2)n1CC1CCCO1` (configuration not stated) as the compound, how does the inhibition read?
**A.** 0.6% (inactive)

**Q.** With `Cc1nnc(NC(=O)Cn2c(=O)sc3ccccc32)s1` as the compound, how does the inhibition read?
**A.** 3.04% (inactive)

**Q.** Which inhibition does the source give for `Cc1ccc(S(=O)(=O)N2[C@@H](c3cccc4ccccc34)C(C(=O)O)=C[C@H]2C(C)(C)C)cc1` here?
**A.** -0.17% (inactive)

**Q.** For `O=C(Nc1cccnc1Cl)c1cc(-c2ccccc2O)on1`, which inhibition is on record?
**A.** 3.57% (inactive)

**Q.** Which inhibition does the source give for `CCC(C)[C@H]1COCCS(=O)(=O)N1Cc1ccc(C)cc1` (some centres not stated) here?
**A.** 2.11% (inactive)

**Q.** For `O=C(Nc1ccc2c(c1)CCC2)c1ccc(Br)s1`, which inhibition is on record?
**A.** 0.08% (inactive)

**Q.** For `O=C(CCS(=O)(=O)c1ccccc1)Nc1nc2c(s1)CCCC2`, which inhibition is on record?
**A.** -2.56% (inactive)

**Q.** With `O=C(/C=C/c1ccc([N+](=O)[O-])o1)NNC(=O)c1ccc(F)cc1` as the compound, how does the inhibition read?
**A.** 97.8% (active)

**Q.** Which inhibition does the source give for `O=C(OCC(=O)N1CCN(C(=O)c2ccco2)CC1)c1c(Cl)cccc1Cl` here?
**A.** 1.58% (inactive)

**Q.** Which inhibition does the source give for `CCCCNC(=O)C1(c2ccc(OC)cc2)CCOCC1` here?
**A.** 0.97% (inactive)

**Q.** For `COc1cc(NS(=O)(=O)c2ccc(NC(=O)c3ccc([N+](=O)[O-])cc3)cc2)ncn1`, which inhibition is on record?
**A.** 0.95% (inactive)

**Q.** Which inhibition does the source give for `CCOc1ccc(OCC)c(NC(=O)C(NS(=O)(=O)c2ccc3c(c2)oc(=O)n3C)C(C)C)c1` (configuration not stated) here?
**A.** 0.33% (inactive)

**Q.** Which inhibition does the source give for `COc1ccc(CNC(=O)C[C@H]2C[C@H](C(=O)N3CCOCC3)[C@@]3(C)c4[nH]c5cc(CCC(=O)N(C)C)ccc5c4CCN3C2=O)cc1OC` here?
**A.** -1.37% (inactive)

**Q.** For `CC(=O)Nc1ccc(NC(=O)CC2CCCC2)cc1`, which inhibition is on record?
**A.** 3.59% (inactive)

**Q.** With `Cc1ccc(Cl)cc1NC(=S)N(CCN(C)C)Cc1cccs1` as the compound, how does the inhibition read?
**A.** 4.63% (inactive)

**Q.** With `COC(=O)N/N=C/c1ccc(-c2ccc(Cl)c(Cl)c2)o1` as the compound, how does the inhibition read?
**A.** 1.71% (inactive)

**Q.** With `O=C(Oc1ccc([N+](=O)[O-])cc1)c1ccc2ccccc2n1` as the compound, how does the inhibition read?
**A.** 0.94% (inactive)

**Q.** For `Nc1nonc1-n1nnc(C(=O)N/N=C/c2ccccc2O)c1CN1CCCC1`, which inhibition is on record?
**A.** 4.54% (inactive)

**Q.** With `CC1(C)CC(N2CCN(C(c3ccccc3)c3ccccc3)CC2)=CC(=[N+]2CCCCC2)C1` as the compound, how does the inhibition read?
**A.** 1.52% (inactive)

**Q.** Which inhibition does the source give for `O=C(CCNS(=O)(=O)c1ccccc1)NCCSc1ccc(Br)cc1` here?
**A.** -1.46% (inactive)

**Q.** Which inhibition does the source give for `Cc1cn(C2OC[C@@H](O)[C@@H]2CO)c(=O)[nH]c1=O` (some centres not stated) here?
**A.** 0.5% (inactive)

**Q.** Which inhibition does the source give for `O=C(N=C1SC2CS(=O)(=O)CC2N1c1cc(Cl)ccc1Cl)C1CC1` (configuration not stated) here?
**A.** 1.12% (inactive)

**Q.** For `Cc1occc(=O)c1OCc1c(Cl)cccc1Cl`, which inhibition is on record?
**A.** -0.74% (inactive)

**Q.** For `CCOc1ccccc1NC(=O)C12CC3CC(C1)CC(c1ccc(C)cc1)(C3)C2`, which inhibition is on record?
**A.** 78.7% (active)

**Q.** Which inhibition does the source give for `O=C(NCC#CCSc1nnc(-c2cccc3ccccc23)o1)c1cccs1` here?
**A.** 12.4% (active)

**Q.** Which inhibition does the source give for `OCCNCCOc1ccc(Cl)c(Cl)c1` here?
**A.** 0.51% (inactive)

**Q.** Which inhibition does the source give for `CC(=O)Oc1ccccc1C(=O)Nc1ncc([N+](=O)[O-])s1` here?
**A.** 13.3% (active)

**Q.** Which inhibition does the source give for `Cc1cc(C)n(-c2nnc(N3CCN(c4ccccc4)CC3)nn2)n1` here?
**A.** 1.11% (inactive)

**Q.** Which inhibition does the source give for `O=[N+]([O-])c1ccc(N=Cc2c(O)ccc3ccccc23)cc1` here?
**A.** 39.5% (active)

**Q.** With `CCOC(=O)c1ccc(NC(=O)Cc2cccs2)cc1` as the compound, how does the inhibition read?
**A.** 3.49% (inactive)

**Q.** For `O=C(Cn1c(=O)sc2ccccc21)Nc1nc2c(s1)CCCC2`, which inhibition is on record?
**A.** 12.5% (active)

**Q.** Which inhibition does the source give for `CC(C)(C)CC(=O)Nc1nnc(SCC(=O)NCc2cccs2)s1` here?
**A.** 1.97% (inactive)

**Q.** For `O=C(CCNC(=O)c1ccccc1)NN=Cc1ccc(Br)o1`, which inhibition is on record?
**A.** -1.39% (inactive)

**Q.** For `CCn1c(/C=C/Nc2ccccc2)[n+](CC)c2ccc(C(=O)OCC(F)(F)F)cc21`, which inhibition is on record?
**A.** -1.7% (inactive)

**Q.** Which inhibition does the source give for `N#Cc1ccc(OCCN2C(=O)NC3(CCSC3)C2=O)cc1` (configuration not stated) here?
**A.** -2.01% (inactive)

**Q.** Which inhibition does the source give for `O=C(NC(=O)N1CCSCC1)c1c(Cl)cccc1Cl` here?
**A.** 1.83% (inactive)

**Q.** For `COC(=O)c1cc(S(=O)(=O)Nc2ccc(C)c(F)c2)c[nH]1`, which inhibition is on record?
**A.** 2.73% (inactive)

**Q.** Which inhibition does the source give for `COC(=O)N/N=C/c1c[n+]([O-])c2ccccc2[n+]1[O-]` here?
**A.** 89.8% (active)

**Q.** For `CC1(C)CC(=O)c2cnc3nc4ccccc4n3c2C1`, which inhibition is on record?
**A.** -0.86% (inactive)

**Q.** Which inhibition does the source give for `Cc1noc(NS(=O)(=O)c2ccc(NC(=O)C34CCC(CC3)C4)cc2)c1C` here?
**A.** 1.62% (inactive)

**Q.** For `CC1CCN(C(=O)Cn2cc(C(=O)c3ccco3)c3ccccc32)CC1`, which inhibition is on record?
**A.** 0.41% (inactive)
